The full data set covers some 8,800 targets. This sample favours those with a hit. About 0.5% of all pairs of compound and target were hits. Unmarked numbers belong to inactive results.

This passage reports log2 fold change results from the supplement of paper PMC10849652.

UniProt O60225, sequence (O60225 whole entry, looked up): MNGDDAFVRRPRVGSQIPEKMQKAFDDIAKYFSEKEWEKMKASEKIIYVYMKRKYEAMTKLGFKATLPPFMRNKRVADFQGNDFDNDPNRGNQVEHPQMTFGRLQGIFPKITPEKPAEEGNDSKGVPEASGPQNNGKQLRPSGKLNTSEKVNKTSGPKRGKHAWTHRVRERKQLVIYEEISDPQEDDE
UniProt Q8N196, sequence (Q8N196 whole entry, looked up): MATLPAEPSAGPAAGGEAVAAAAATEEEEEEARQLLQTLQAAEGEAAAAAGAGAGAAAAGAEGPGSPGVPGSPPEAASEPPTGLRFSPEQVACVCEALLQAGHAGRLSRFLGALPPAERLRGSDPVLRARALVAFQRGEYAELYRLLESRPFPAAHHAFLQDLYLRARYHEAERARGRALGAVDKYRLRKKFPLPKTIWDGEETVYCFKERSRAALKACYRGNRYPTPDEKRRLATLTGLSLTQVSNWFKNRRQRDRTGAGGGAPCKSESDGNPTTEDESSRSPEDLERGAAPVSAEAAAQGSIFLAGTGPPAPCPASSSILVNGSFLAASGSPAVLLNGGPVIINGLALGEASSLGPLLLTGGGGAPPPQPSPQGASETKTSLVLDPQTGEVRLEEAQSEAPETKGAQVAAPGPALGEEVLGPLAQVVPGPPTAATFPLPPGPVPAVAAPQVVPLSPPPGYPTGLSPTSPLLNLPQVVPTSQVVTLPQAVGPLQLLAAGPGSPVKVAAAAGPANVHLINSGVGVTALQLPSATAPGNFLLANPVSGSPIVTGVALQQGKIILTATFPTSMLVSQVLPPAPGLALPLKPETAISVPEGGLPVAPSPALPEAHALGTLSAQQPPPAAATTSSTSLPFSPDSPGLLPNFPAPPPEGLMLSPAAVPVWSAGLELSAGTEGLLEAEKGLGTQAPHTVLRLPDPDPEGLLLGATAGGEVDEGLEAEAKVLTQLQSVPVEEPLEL
UniProt Q8NDV3, sequence (Q8NDV3 whole entry, looked up): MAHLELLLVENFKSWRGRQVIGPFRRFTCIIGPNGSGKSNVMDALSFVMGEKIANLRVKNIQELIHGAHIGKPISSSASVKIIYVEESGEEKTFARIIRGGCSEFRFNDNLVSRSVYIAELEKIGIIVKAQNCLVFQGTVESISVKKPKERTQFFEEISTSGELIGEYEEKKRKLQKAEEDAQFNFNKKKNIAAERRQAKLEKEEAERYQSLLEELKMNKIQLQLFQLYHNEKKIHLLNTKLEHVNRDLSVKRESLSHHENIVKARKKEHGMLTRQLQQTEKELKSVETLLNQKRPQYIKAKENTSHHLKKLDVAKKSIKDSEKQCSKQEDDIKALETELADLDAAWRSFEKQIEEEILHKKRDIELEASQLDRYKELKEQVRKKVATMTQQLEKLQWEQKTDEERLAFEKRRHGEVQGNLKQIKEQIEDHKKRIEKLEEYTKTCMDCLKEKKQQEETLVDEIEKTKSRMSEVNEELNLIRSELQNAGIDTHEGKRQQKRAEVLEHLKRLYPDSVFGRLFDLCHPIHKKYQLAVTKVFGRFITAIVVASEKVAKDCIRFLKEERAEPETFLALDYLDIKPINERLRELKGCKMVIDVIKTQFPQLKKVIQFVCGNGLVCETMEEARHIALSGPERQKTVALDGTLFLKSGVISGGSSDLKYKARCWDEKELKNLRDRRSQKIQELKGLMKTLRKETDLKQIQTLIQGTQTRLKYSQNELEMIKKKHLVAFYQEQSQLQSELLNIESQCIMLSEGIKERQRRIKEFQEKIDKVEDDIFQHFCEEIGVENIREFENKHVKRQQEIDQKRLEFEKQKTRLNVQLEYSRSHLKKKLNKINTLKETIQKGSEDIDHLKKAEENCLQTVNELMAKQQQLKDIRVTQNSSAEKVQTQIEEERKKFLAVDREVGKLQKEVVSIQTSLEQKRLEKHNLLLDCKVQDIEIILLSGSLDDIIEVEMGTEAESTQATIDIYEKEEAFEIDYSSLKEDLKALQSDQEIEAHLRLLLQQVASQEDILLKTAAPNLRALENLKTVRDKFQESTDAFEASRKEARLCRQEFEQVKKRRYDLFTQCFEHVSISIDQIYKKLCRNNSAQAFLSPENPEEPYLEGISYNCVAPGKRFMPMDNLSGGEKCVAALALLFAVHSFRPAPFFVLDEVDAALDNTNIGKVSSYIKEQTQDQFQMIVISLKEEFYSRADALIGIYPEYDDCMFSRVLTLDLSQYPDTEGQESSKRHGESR
UniProt Q99961, sequence (Q99961 whole entry, looked up): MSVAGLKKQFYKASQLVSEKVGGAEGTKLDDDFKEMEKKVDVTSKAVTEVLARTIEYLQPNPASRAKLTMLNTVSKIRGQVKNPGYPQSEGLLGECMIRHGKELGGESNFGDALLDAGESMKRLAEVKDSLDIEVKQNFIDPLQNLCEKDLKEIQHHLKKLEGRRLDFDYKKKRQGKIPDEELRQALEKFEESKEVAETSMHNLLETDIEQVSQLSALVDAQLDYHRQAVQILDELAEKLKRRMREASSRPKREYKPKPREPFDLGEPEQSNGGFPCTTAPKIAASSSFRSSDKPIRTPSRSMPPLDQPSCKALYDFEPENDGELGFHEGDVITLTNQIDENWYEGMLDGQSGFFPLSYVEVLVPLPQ
UniProt B2RUZ4, sequence (B2RUZ4 whole entry, looked up): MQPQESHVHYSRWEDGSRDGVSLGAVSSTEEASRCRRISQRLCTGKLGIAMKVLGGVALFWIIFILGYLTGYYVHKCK
UniProt Q9Y3B4, sequence (Q9Y3B4 whole entry, looked up): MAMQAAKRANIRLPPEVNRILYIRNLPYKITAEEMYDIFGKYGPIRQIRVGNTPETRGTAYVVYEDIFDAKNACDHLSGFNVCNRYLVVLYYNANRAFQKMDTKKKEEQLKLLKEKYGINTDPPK
UniProt Q9BWW4, sequence (Q9BWW4 whole entry, looked up): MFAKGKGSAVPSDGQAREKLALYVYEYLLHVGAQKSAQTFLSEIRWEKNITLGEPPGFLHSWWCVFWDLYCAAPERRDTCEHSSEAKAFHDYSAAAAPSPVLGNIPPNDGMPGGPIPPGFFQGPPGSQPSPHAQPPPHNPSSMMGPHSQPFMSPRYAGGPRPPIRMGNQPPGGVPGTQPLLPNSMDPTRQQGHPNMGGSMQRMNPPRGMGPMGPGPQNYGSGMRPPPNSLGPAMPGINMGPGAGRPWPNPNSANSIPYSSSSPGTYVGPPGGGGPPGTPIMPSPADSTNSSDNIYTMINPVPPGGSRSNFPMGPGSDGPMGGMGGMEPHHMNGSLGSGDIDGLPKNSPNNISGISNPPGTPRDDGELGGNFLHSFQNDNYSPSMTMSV
UniProt P78314, sequence (P78314 whole entry, looked up): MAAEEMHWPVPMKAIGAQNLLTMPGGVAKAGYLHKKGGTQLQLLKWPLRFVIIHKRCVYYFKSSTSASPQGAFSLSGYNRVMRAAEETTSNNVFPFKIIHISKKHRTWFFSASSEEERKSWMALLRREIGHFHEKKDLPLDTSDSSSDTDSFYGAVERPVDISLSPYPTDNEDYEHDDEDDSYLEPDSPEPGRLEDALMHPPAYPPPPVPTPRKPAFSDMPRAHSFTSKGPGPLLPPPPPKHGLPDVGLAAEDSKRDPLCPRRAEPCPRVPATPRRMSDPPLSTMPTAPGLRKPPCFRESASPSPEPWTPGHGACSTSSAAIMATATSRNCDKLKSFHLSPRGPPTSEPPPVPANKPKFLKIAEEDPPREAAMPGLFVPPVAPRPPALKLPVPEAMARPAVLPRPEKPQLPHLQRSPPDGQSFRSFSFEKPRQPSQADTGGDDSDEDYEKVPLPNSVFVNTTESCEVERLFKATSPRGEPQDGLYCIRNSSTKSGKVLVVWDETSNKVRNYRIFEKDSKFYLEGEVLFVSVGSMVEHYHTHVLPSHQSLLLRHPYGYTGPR
UniProt O60504, sequence (O60504 whole entry, looked up): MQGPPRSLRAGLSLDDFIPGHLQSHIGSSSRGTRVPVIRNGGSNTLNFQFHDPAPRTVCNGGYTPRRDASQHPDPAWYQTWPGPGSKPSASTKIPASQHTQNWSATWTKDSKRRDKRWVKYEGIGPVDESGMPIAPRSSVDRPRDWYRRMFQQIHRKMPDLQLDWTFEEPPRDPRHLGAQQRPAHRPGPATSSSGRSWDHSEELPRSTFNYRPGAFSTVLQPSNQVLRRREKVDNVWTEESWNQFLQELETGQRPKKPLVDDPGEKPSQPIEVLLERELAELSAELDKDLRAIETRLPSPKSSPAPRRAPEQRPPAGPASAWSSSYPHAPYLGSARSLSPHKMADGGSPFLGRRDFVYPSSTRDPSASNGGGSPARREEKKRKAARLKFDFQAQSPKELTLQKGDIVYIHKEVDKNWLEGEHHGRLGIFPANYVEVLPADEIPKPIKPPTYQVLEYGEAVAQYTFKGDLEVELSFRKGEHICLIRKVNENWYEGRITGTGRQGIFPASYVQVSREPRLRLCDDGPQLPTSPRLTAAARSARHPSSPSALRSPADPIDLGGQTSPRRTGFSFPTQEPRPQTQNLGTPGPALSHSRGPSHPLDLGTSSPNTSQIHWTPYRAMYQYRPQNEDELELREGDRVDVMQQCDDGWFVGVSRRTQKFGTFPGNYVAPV
UniProt Q96EX1, sequence (Q96EX1 whole entry, looked up): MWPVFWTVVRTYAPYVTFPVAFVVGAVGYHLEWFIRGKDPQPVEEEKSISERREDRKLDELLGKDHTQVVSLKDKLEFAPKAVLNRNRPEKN
UniProt Q8N1S5, sequence (Q8N1S5 whole entry, looked up): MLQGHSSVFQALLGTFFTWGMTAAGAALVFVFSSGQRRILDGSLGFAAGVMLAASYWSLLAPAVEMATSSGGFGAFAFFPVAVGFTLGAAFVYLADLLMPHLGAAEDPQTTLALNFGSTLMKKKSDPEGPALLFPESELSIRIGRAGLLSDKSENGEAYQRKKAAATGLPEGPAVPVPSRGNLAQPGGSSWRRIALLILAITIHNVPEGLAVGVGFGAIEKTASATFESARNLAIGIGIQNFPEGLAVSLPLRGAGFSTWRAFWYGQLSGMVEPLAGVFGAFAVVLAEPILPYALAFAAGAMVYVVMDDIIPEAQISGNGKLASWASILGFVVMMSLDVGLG
UniProt P10124, sequence (P10124 whole entry, looked up): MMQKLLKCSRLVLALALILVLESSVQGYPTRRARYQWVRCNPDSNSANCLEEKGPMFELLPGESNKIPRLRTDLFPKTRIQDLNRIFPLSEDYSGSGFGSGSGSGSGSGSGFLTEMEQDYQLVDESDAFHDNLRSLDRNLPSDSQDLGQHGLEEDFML

Compound in this assay: CCN(CCCOc1ccc2c(Nc3cc(CC(=O)Nc4cccc(F)c4)[nH]n3)ncnc2c1)CCOP(=O)(O)O [barasertib]
As to the kind of experiment: log2 fold change, soluble protein after heating vs DMSO (PISA); higher = thermal stabilisation; K562 lysate, 10 uM; active = over 0.2 and 3.5 SD of the protein, either way, in both replicates (recomputed). Put shortly:
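Quantification was by TMTpro 16plex LC-MS/MS with equalised channel sums, applied to the supernatant after 21,000xg for 90 min. Samples were crude K562 extract at 1 mg/mL protein in PBS pH 7.4 with 1 mM MgCl2, treated with 10 μM compound for 30 min, heated for 3 min across 48°C-58°C, pooled and brought to 0.5% NP-40 at 4°C. Values are log-two fold changes in thermal stability relative to solvent controls, from duplicates.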
Take SORBS3 (UniProt O60504): the log2 fold change was -0.032. For the target SF3B6 (UniProt Q9Y3B4), the log2 fold change was -0.026. Under TAF1B (UniProt Q53T94) stands 0.11. For the target SH3GL1 (UniProt Q99961), the log2 fold change is -0.019. As for SLC25A38 (UniProt Q96DW6), the log2 fold change is -0.005. As for SLC30A6 isoform 2 (UniProt Q6NXT4), the log2 fold change was 0.146. For SMYD3 (UniProt Q9H7B4) the value was 0.017; for SIX5 (UniProt Q8N196), -0.026. Take SSBP3 (UniProt Q9BWW4): the log2 fold change is -0.049. As to SNRPD2 (UniProt P62316), the log2 fold change is 0.001. In the case of SNUPN (UniProt O95149), the log2 fold change is 0.06. For SLC39A11 (UniProt Q8N1S5) the value was -0.126; for STN1 (UniProt Q9H668), 0.114; for SRSF9 (UniProt Q13242), 0.049. For SMIM12 (UniProt Q96EX1) the value was 0.106. For SZT2 (UniProt Q5T011) the value was 0.313; for STMN3 (UniProt Q9NZ72), 0.098. Turning to SLC25A44 (UniProt Q96H78), the log2 fold change was 0.007.

With SYNE2 isoform 2 (UniProt Q8WXH0), the log2 fold change was 0.085. For STK3 isoform 2 (UniProt Q13188), the log2 fold change is 0.032.

As to SPPL2A (UniProt Q8TCT8), the log2 fold change was 0.077.

In the case of SURF2 (UniProt Q15527), the log2 fold change is -0.007. For SPC25 (UniProt Q9HBM1) the value was 0.036. As to SH3BP2 isoform 4 (UniProt P78314), the log2 fold change is -0.075.

In the case of SMC1B isoform 3 (UniProt Q8NDV3), the log2 fold change is 0.003. Under TARBP1 (UniProt Q13395) stands 0.02; under SSX5 isoform 2 (UniProt O60225), -0.065; under SRRT (UniProt Q9BXP5), -0.008. Turning to SMIM1 (UniProt B2RUZ4), the log2 fold change is 0.002. As for SOX5 (UniProt P35711), the log2 fold change is 0.048. On to SYK (UniProt P43405), for which the log2 fold change is 0.092. For SUZ12 (UniProt Q15022) the value was -0.012; for SRGN (UniProt P10124), -0.033.
